Measured values from PMC5540273 (PLoS ONE, 2017).

Legend:
Conditions in all cases: concentration: 1 μM, replicates: in singlicate; n = 1
[1] = system: DAPK2
[2] = system: DAPK3
[3] = system: T1, DCAMKL1
T1 construct: gene DCLK1

[4] = system: T2, DCAMKL2
T2 construct: gene DCLK2

[5] = system: T3, DCAMKL3
T3 construct: gene DCLK3

[6] = system: DDR1
[7] = system: DDR2
[8] = system: T4, DLK
T4 construct: gene MAP3K12

[9] = system: T5, DMPK2
T5 construct: gene CDC42BPG

[10] = system: DMPK
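Also: KINOMEscan kinase panel screen.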

COc1ccc2nc(-c3cccc(C)n3)nc(Nc3ccncc3)c2c1 [GSK204919]
%Inh [1]: 0%
%Inh [2]: 22%
%Inh [3]: 5%
%Inh [4]: 26%
%Inh [5]: 0%
%Inh [6]: 58%
%Inh [7]: 5%
%Inh [8]: 8%
%Inh [9]: 91.1%
%Inh [10]: 0%

COc1ccccc1CNC(=O)c1cc(C(=O)c2ccccc2C)c[nH]1 [GSK364507]
%Inh [1]: 0%
%Inh [2]: 17%
%Inh [3]: 16%
%Inh [4]: 16%
%Inh [5]: 4%
%Inh [6]: 11%
%Inh [7]: 0%
%Inh [8]: 15%
%Inh [9]: 5%
%Inh [10]: 0%

Cn1ccc2ncnc(Oc3ccc(NC(=O)Nc4ccccc4)cc3)c21
%Inh [1]: 0%
%Inh [2]: 0%
%Inh [3]: 23%
%Inh [4]: 0%
%Inh [5]: 0%
%Inh [6]: 63%
%Inh [7]: 74%
%Inh [8]: 0%
%Inh [9]: 0%
%Inh [10]: 0%

CC(C)(C)c1ccc(C(=O)Nc2cn3cc(-c4cccnc4)ccc3n2)cc1
%Inh [1]: 13%
%Inh [2]: 8%
%Inh [3]: 45%
%Inh [4]: 12%
%Inh [5]: 25%
%Inh [6]: 24%
%Inh [7]: 0%
%Inh [8]: 0%
%Inh [9]: 17%
%Inh [10]: 5%

Cc1c(Cn2ccn3c(=O)cc(N4CCOCC4)nc23)cccc1C(F)(F)F [GSK2289044]
%Inh [1]: 12%
%Inh [2]: 12%
%Inh [3]: 3%
%Inh [4]: 0%
%Inh [5]: 13%
%Inh [6]: 0%
%Inh [7]: 8%
%Inh [8]: 0%
%Inh [9]: 0%
%Inh [10]: 64%

COc1ccc(CNC(=O)NC2CCN(c3ccnc(Nc4cc(OC)c(OC)c(OC)c4)n3)C2)cc1 (centres unmarked) [GSK1379748]
%Inh [1]: 0%
%Inh [2]: 10%
%Inh [3]: 5%
%Inh [4]: 0%
%Inh [5]: 0%
%Inh [6]: 1%
%Inh [7]: 45%
%Inh [8]: 100%
%Inh [9]: 2%
%Inh [10]: 0%

O=S(=O)(c1ccc(-c2ccnc3[nH]ccc23)cc1)N1CCCC1 [GSK846226]
%Inh [1]: 48%
%Inh [2]: 76%
%Inh [3]: 23%
%Inh [4]: 0%
%Inh [5]: 0%
%Inh [6]: 0%
%Inh [7]: 0%
%Inh [8]: 0%
%Inh [9]: 15%
%Inh [10]: 3%

Cc1csc(-c2nc(Nc3ccncc3)c3ccccc3n2)n1 [GW869640]
%Inh [1]: 26%
%Inh [2]: 48%
%Inh [3]: 29%
%Inh [4]: 28%
%Inh [5]: 30%
%Inh [6]: 22%
%Inh [7]: 35%
%Inh [8]: 0%
%Inh [9]: 35%
%Inh [10]: 17%

Fc1cc(Cl)ccc1Nc1ccnc2cc(-c3ccc(CN4CCCCC4)o3)ccc12 [GW560116]
%Inh [1]: 0%
%Inh [2]: 25%
%Inh [3]: 0%
%Inh [4]: 14%
%Inh [5]: 0%
%Inh [6]: 27%
%Inh [7]: 36%
%Inh [8]: 36%
%Inh [9]: 0%
%Inh [10]: 0%

Cc1cccc(-c2nc(Nc3ccncc3)c3ccccc3n2)n1 [GW855857]
%Inh [1]: 7%
%Inh [2]: 17%
%Inh [3]: 14%
%Inh [4]: 0%
%Inh [5]: 21%
%Inh [6]: 30%
%Inh [7]: 45%
%Inh [8]: 0%
%Inh [9]: 76%
%Inh [10]: 2%

C[C@@H]1CCCCN1c1cc(-c2ccc3c(N)n[nH]c3c2)nc(N)n1 [GSK2258759]
%Inh [1]: 0%
%Inh [2]: 19%
%Inh [3]: 2%
%Inh [4]: 0%
%Inh [5]: 0%
%Inh [6]: 0%
%Inh [7]: 0%
%Inh [8]: 21%
%Inh [9]: 0%
%Inh [10]: 0%

O=C(Nc1n[nH]c2nc(-c3nccs3)c(Br)cc12)C1CCCC1 [SB-742609]
%Inh [1]: 0%
%Inh [2]: 5%
%Inh [3]: 9%
%Inh [4]: 16%
%Inh [5]: 0%
%Inh [6]: 0%
%Inh [7]: 11%
%Inh [8]: 14%
%Inh [9]: 0%
%Inh [10]: 0%

CC1=C(C(=O)Nc2cc3cn[nH]c3cc2F)C(c2ccc(C(F)(F)F)cc2)CC(=O)N1 (centres unmarked) [GSK429286]
%Inh [1]: 0%
%Inh [2]: 24%
%Inh [3]: 4%
%Inh [4]: 7%
%Inh [5]: 39%
%Inh [6]: 3%
%Inh [7]: 0%
%Inh [8]: 0%
%Inh [9]: 0%
%Inh [10]: 0%

Fc1cc(Cl)ccc1Nc1ccnc2cc(I)ccc12 [GW551191]
%Inh [1]: 0%
%Inh [2]: 9%
%Inh [3]: 15%
%Inh [4]: 0%
%Inh [5]: 0%
%Inh [6]: 33%
%Inh [7]: 8%
%Inh [8]: 27%
%Inh [9]: 8%
%Inh [10]: 21%

Cc1cc(-c2ccc3c(c2)CC[C@@H](N[C@@H](C)c2ccccc2)C3)cnc1N.Cl [GW412617]
%Inh [1]: 0%
%Inh [2]: 0%
%Inh [3]: 0%
%Inh [4]: 0%
%Inh [5]: 0%
%Inh [6]: 14%
%Inh [7]: 25%
%Inh [8]: 87%
%Inh [9]: 4%
%Inh [10]: 6%

CS(=O)(=O)c1ccc(-c2nc3n(c2-c2ccncc2)CCC3)cc1 [SKF-105942]
%Inh [1]: 0%
%Inh [2]: 22%
%Inh [3]: 21%
%Inh [4]: 13%
%Inh [5]: 20%
%Inh [6]: 0%
%Inh [7]: 7%
%Inh [8]: 0%
%Inh [9]: 0%
%Inh [10]: 0%

COc1cccc(NC(=O)NC2CCN(c3ccnc(Nc4ccc(F)cc4)n3)C2)c1 (centres unmarked) [GSK1379721]
%Inh [1]: 0%
%Inh [2]: 2%
%Inh [3]: 11%
%Inh [4]: 2%
%Inh [5]: 0%
%Inh [6]: 17%
%Inh [7]: 38%
%Inh [8]: 0%
%Inh [9]: 13%
%Inh [10]: 0%

CCCc1ccc(S(=O)(=O)NC2CCN(c3ccnc(Nc4ccc(F)cc4)n3)C2)cc1 (centres unmarked) [GSK1379715]
%Inh [1]: 0%
%Inh [2]: 7%
%Inh [3]: 10%
%Inh [4]: 0%
%Inh [5]: 0%
%Inh [6]: 0%
%Inh [7]: 7%
%Inh [8]: 0%
%Inh [9]: 0%
%Inh [10]: 0%

Cl.Oc1ccc(-c2nc(-c3ccccc3)[nH]c2-c2ccncc2)cc1 [SB-428218]
%Inh [1]: 0%
%Inh [2]: 31%
%Inh [3]: 6%
%Inh [4]: 15%
%Inh [5]: 7%
%Inh [6]: 9%
%Inh [7]: 59%
%Inh [8]: 58%
%Inh [9]: 0%
%Inh [10]: 0%

Cc1ccc(NC(=O)Nc2cccc(Cl)c2)cc1-c1ccc(C(=O)Nc2ccncc2)cc1 [GSK1398468]
%Inh [1]: 0%
%Inh [2]: 22%
%Inh [3]: 17%
%Inh [4]: 0%
%Inh [5]: 0%
%Inh [6]: 99.7%
%Inh [7]: 72%
%Inh [8]: 25%
%Inh [9]: 8%
%Inh [10]: 0%

NC(=O)c1nnc2ccccc2c1N
%Inh [1]: 10%
%Inh [2]: 6%
%Inh [3]: 9%
%Inh [4]: 30%
%Inh [5]: 0%
%Inh [6]: 0%
%Inh [7]: 11%
%Inh [8]: 18%
%Inh [9]: 0%
%Inh [10]: 0%

Cc1cccc(-c2nc(-c3ccc(S(C)(=O)=O)cc3)sc2-c2ccnc(NCCc3ccccc3)c2)c1
%Inh [1]: 15%
%Inh [2]: 0%
%Inh [3]: 5%
%Inh [4]: 0%
%Inh [5]: 8%
%Inh [6]: 98.1%
%Inh [7]: 79%
%Inh [8]: 0%
%Inh [9]: 10%
%Inh [10]: 16%

O=C(O)COc1ncnc2cc(-c3ccc4[nH]ncc4c3)sc12
%Inh [1]: 0%
%Inh [2]: 5%
%Inh [3]: 0%
%Inh [4]: 2%
%Inh [5]: 8%
%Inh [6]: 0%
%Inh [7]: 7%
%Inh [8]: 34%
%Inh [9]: 3%
%Inh [10]: 13%

COc1cc(Nc2nccc(N3CCC(NC(=O)Nc4cc(C)ccc4C)C3)n2)cc(OC)c1OC (centres unmarked) [GSK1379762]
%Inh [1]: 0%
%Inh [2]: 7%
%Inh [3]: 0%
%Inh [4]: 12%
%Inh [5]: 0%
%Inh [6]: 43%
%Inh [7]: 10%
%Inh [8]: 30%
%Inh [9]: 22%
%Inh [10]: 0%

Cc1ccc(C(=O)Nc2ccc(Nc3ccnc4cc(-c5ccccn5)ccc34)cc2O)cc1.Cl [GW440146]
%Inh [1]: 0%
%Inh [2]: 13%
%Inh [3]: 0%
%Inh [4]: 0%
%Inh [5]: 16%
%Inh [6]: 12%
%Inh [7]: 10%
%Inh [8]: 47%
%Inh [9]: 0%
%Inh [10]: 0%

O=C(Nc1ccccc1)Nc1cccc(Oc2ccc3nccn3n2)c1
%Inh [1]: 0%
%Inh [2]: 0%
%Inh [3]: 0%
%Inh [4]: 0%
%Inh [5]: 69%
%Inh [6]: 97.8%
%Inh [7]: 1%
%Inh [8]: 0%
%Inh [9]: 0%
%Inh [10]: 4%

COc1cc2ncn(-c3cc(OCC4CCCO4)c(C(N)=O)s3)c2cc1OC (centres unmarked) [GSK204607]
%Inh [1]: 0%
%Inh [2]: 2%
%Inh [3]: 18%
%Inh [4]: 0%
%Inh [5]: 0%
%Inh [6]: 0%
%Inh [7]: 21%
%Inh [8]: 33%
%Inh [9]: 0%
%Inh [10]: 0%

COc1ccc(Nc2nccc(-c3cccc(NC(=O)c4cc5cc(F)ccc5[nH]4)c3)n2)cc1 [GSK1229782]
%Inh [1]: 11%
%Inh [2]: 6%
%Inh [3]: 4%
%Inh [4]: 0%
%Inh [5]: 4%
%Inh [6]: 0%
%Inh [7]: 39%
%Inh [8]: 37%
%Inh [9]: 13%
%Inh [10]: 25%

Fc1cccc(COc2nnc(-c3ccc4c(c3)CCO4)o2)c1
%Inh [1]: 0%
%Inh [2]: 0%
%Inh [3]: 9%
%Inh [4]: 0%
%Inh [5]: 0%
%Inh [6]: 0%
%Inh [7]: 12%
%Inh [8]: 0%
%Inh [9]: 0%
%Inh [10]: 0%

Cl.c1ccc(-c2n[nH]cc2-c2ccnc(-c3ccc(CN4CCOCC4)cc3)c2)nc1 [GW776245]
%Inh [1]: 12%
%Inh [2]: 4%
%Inh [3]: 38%
%Inh [4]: 16%
%Inh [5]: 12%
%Inh [6]: 0%
%Inh [7]: 34%
%Inh [8]: 0%
%Inh [9]: 9%
%Inh [10]: 0%

Cc1c(O)cccc1Nc1ccnc2ccc(C(F)(F)F)cc12.Cl [GW466413]
%Inh [1]: 0%
%Inh [2]: 0%
%Inh [3]: 0%
%Inh [4]: 0%
%Inh [5]: 0%
%Inh [6]: 16%
%Inh [7]: 24%
%Inh [8]: 43%
%Inh [9]: 0%
%Inh [10]: 0%

O=C(Nc1ccc2c(c1)OCO2)NC1CCN(c2ccnc(Nc3ccc(F)cc3)n2)C1 (centres unmarked) [GSK1379724]
%Inh [1]: 0%
%Inh [2]: 0%
%Inh [3]: 0%
%Inh [4]: 7%
%Inh [5]: 32%
%Inh [6]: 0%
%Inh [7]: 52%
%Inh [8]: 24%
%Inh [9]: 9%
%Inh [10]: 0%

O=C(Nc1n[nH]c2nc(-c3nccs3)c(Br)cc12)C1CC1 [SB-742251]
%Inh [1]: 0%
%Inh [2]: 6%
%Inh [3]: 4%
%Inh [4]: 0%
%Inh [5]: 0%
%Inh [6]: 0%
%Inh [7]: 26%
%Inh [8]: 34%
%Inh [9]: 0%
%Inh [10]: 0%

COC(=O)c1c(-c2ccccc2)c2cc(OC)ccc2c(=O)n1Cc1ccccc1
%Inh [1]: 2%
%Inh [2]: 6%
%Inh [3]: 12%
%Inh [4]: 7%
%Inh [5]: 0%
%Inh [6]: 81%
%Inh [7]: 50%
%Inh [8]: 9%
%Inh [9]: 0%
%Inh [10]: 0%

Nc1ncnc2[nH]c(-c3ccccc3)nc12 [AH5015]
%Inh [1]: 0%
%Inh [2]: 27%
%Inh [3]: 11%
%Inh [4]: 0%
%Inh [5]: 13%
%Inh [6]: 0%
%Inh [7]: 13%
%Inh [8]: 21%
%Inh [9]: 0%
%Inh [10]: 0%
